Marburg entry inh: Marburg virus entry inhibition; Potency, µM (highest dose often 37.8 µM), for the others: top-dose activity change, negative = inhibition, actives largely listed as inhibitors; 1.8% of 300,000 active; Marburg virus pseudotyped entry inhibition, cell reporter; calls by dose curve; tested in HEK293 cells
HCV inhibitor: inhibitors of hepatitis C virus infection. AID 651820. 3.4% of 340,000 active. Huh7.5.1 HCVcc-Cre infection, luciferase reporter, 44 h. Potency, µM (titrated, usually from 41.8 µM), inactives show top-dose activity change, negative = inhibition, usual class: inhibitors; active means well fitted inhibition curve with a large enough effect; inconclusive means small, poorly fitted or top-dose-only effect, or another doubt; inactive means no such curve, though single readings can be large or run the other way
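HCVcc-Cre virus at an moi near 0.5 was added right after compound to cells cultured 4 h from seeding (1,000 cells/well). Luciferase activity was determined 44 h later, 15 min after substrate addition at RT.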
Vaccinia Venus: vaccinia inhibition (Venus reporter) | 0.46% of 330,000 active | Vaccinia virus Venus reporter expression, fluorescence | Potency, µM (doses to about 36.5 µM), for the others: top-dose activity change, negative = inhibition, most hits filed as inhibitors; calls by dose curve; tested in A549 cells; further: nearly all actives have a fitted effect of over 30% in size
FMDV antiviral: foot and mouth disease virus antiviral activity; FMDV antiviral cell-based qHTS; Potency, µM (top dose mostly 57.9 µM), for inactives: at the highest dose activity change, negative = inhibition, most hits filed as inhibitors; 1.2% of 410,000 active; AID 1159524; calls by dose curve; tested in HEK293T cells; further: read-out not given here; nearly all actives have a fitted effect of over 45% in size
Vaccinia mCherry: inhibitors of vaccinia virus infection (mCherry reporter signal); Vaccinia virus mCherry reporter infection, fluorescence; Potency, µM (doses to about 36.5 µM), inactives show top-dose activity change, negative = inhibition, actives largely listed as inhibitors; 0.63% of 310,000 active; AID 720579; calls by dose curve; tested in A549 cells; further: nearly all actives have a fitted effect of over 35% in size
Lassa entry inh: blocks Lassa virus binding to or entry into cells; Lassa virus pseudotype entry inhibition, cell reporter; Potency, µM (doses to about 37.9 µM), for inactives: at the highest dose activity change, negative = inhibition, hits mostly inhibitors; 1.2% of 300,000 active; AID 540256; calls by dose curve; tested in HEK293 cells; further: nearly all actives have a fitted effect of over 50% in size
Numbers without * were called inactive; i = inactive; ? = inconclusive; . = no result given; [ ] = remark or other dose. Only some compounds are listed: those with a hit (about 5.3% of all), similar ones and a draw of the others. On the % scale 0 is the no-effect control and ±100 the full control effect; potency means the concentration at half of the fitted maximal effect.

SMILES | Marburg entry inh | HCV inhibitor | Vaccinia Venus | FMDV antiviral | Vaccinia mCherry | Lassa entry inh
CN(C)CCCNS(=O)(=O)c1ccc(-n2nnc3ccccc32)c([N+](=O)[O-])c1 | ? | 18µM* | -7% | -1% | -24% | -26%
COc1ccc(C=CNC(=O)c2ccc(OC)cc2)cc1 | 18%[14.2 µM] | . | . | . | . | .
CCN(c1ncnc2c1cnn2-c1cccc(Cl)c1)C1CCCCC1 | . | . | 0% | -24% | -8% | ?
O=C(O)c1cccc(N/N=C/c2ccc(F)c(F)c2)c1 | ? | 1% | -1% | -33% | i | 4µM*
CCOc1cccc(CC(=O)N2CCc3c([nH]c4ccc(OC)cc34)C2c2ccc(F)cc2)c1OCC (configuration not stated) | 6%[46.1 µM] | . | 3% | -13% | 7% | ?
COc1ccc(N(CC(=O)Nc2ccc(S(=O)(=O)N3CCOCC3)cc2)S(=O)(=O)c2ccccc2)cc1 | ? | 4µM* | -10% | -16% | . | ?
CC[C@H](C)[C@@H]1NC(=O)CNC(=O)c2csc(n2)[C@H](C(C)(C)O)OC(=O)C(C)(C)[C@H](CCCC(C)(Cl)Cl)OC(=O)c2csc1n2 | . | . | 6.3µM* | -14% | 5.6µM* | .
Cc1cccc(-n2ncc3c(N(C)C4CCCCC4)ncnc32)c1 | . | 6% | -21% | 18µM* | i | .
Cc1nn(C(C)(C)C)c(OC(=O)c2cccs2)c1S(=O)(=O)c1ccccc1 | ? | ? | ? | ? | ? | 11µM*
COc1cc(N=Nc2ccc(C)cc2S(N)(=O)=O)c(C)cc1N | -8%[46.1 µM] | 25µM* | -20% | 45% | ? | ?
O=S(=O)(c1ccc(Cl)cc1)N1CCOCC1 | . | . | -14% | . | -8% | .
COc1cccc(CN(C)C(=O)c2ccc(OCC(=O)Nc3cccc(C(F)(F)F)c3)c(OC)c2)c1 | ? | ? | ? | ? | ? | 8.9µM*
CNCCCC12CCC(c3ccccc31)c1ccccc12 | 4.6µM* | ? | -25% | ? | ? | 16µM*
CC[C@H](C)[C@@H]1NC(=O)[C@@H](CC(C)C)NC(=O)[C@H](C(C)C)NC(=O)[C@H]2CSSC[C@H](NC1=O)C(=O)N2 | . | . | 4.5µM* | 6.3µM* | 5µM* | .
Cc1ccc2oc3c(c(=O)c2c1)C(c1ccc(OCC(N)=O)cc1)N(Cc1ccc2c(c1)OCO2)C3=O (configuration not stated) | 19%[46.1 µM] | . | 1% | -18% | -10% | 3%[46.1 µM]
CCC(C)N1C(=O)/C(=C\c2cnc(N(C)C)nc2)C(=O)NC1=S (configuration not stated) | ? | 15% | 12% | 22µM* | 7% | 6%
O=C(Nc1ncc([N+](=O)[O-])s1)c1ccco1 | . | 23% | . | -24% | . | .
Cc1nc(Nc2ccc(Cl)cc2)c2nnn(Cc3ccccc3)c2n1 | -32%[46.1 µM] | 32µM* | -6% | -20% | -18% | -24%
COc1ccc(-c2cc(C)no2)cc1S(=O)(=O)N1CCOc2ccccc21 | . | 3% | -7% | -13% | -18% | -19%[46.1 µM]
Cc1nn2c(=O)cc(COC(=O)c3ccccc3NC(=O)c3cccs3)nc2s1 | . | . | ? | ? | ? | 7%[46.1 µM]
O=C(Nc1ccc([N+](=O)[O-])cc1)C1CC1(c1ccccc1)c1ccccc1 (configuration not stated) | ? | ? | -17% | -22% | 1% | -8%
CC(C)(C)OC(=O)NCCCC[C@@H](C(=O)NCCCCCCCCCCC(=O)N1CCN(C(=O)OC(C)(C)C)CC1)n1cc(CCO)nn1 | . | ? | ? | 14µM* | -5% | .
Cc1ccc(S(=O)(=O)N2CCC(=O)N(C(COCc3ccccc3)Cc3ccccc3)CC2)cc1 (configuration not stated) | 28% | -8% | -29% | -16% | -22% | -5%
CN1C/C(=C/c2cccnc2)C(=O)/C(=C/c2cccnc2)C1 | 1.8µM* | ? | ? | 3.2µM* | ? | ?
Cc1cc(C)c2c(=O)cc(C(=O)Nc3ccc(S(=O)(=O)N(C)Cc4ccccc4)cc3)oc2c1 | ? | . | 0% | -20% | 18% | 8%[46.1 µM]
COc1cc(OC)c(OC)cc1CN1CCC(n2cc(C(=O)N3CCCCC3)nn2)CC1 | . | . | -12% | -9% | -15% | .
Cc1ccc(NC(=O)c2cc(-c3cc(Cl)ccc3C)n[nH]2)cc1NS(C)(=O)=O | . | . | -21% | 25µM* | -2% | .

Source: PubChem BioAssay (National Center for Advancing Translational Sciences (NCATS))
